Data on five compounds can be found in ChEMBL document CHEMBL1961873, “Compounds: GSK PKIS; Assays: Nanosyn kinase panel” (2012).

Structures are written as SMILES.

The term inhibition denotes the change of the read-out against control, counted positive when it falls.

The target in experiment [1] is Leukocyte tyrosine kinase receptor (Homo sapiens) (UniProt P29376). The settings on record: at 1 µM.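 Note: each value is the mean inhibition of LTK.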
The target in experiment [2] is Tyrosine-protein kinase Lyn (Homo sapiens) (UniProt P07948). Conditions: at 0.1 µM.
Experiment [3] has the same target. The settings on record: at 1 µM.
Experiment [4] shares this target. Conditions: at 0.1 µM. The source holds these as a separate data set.
Experiment [5] shares this target. Conditions: at 1 µM. The source holds these as a separate data set.
The target of experiment [6] is T1, Tyrosine-protein kinase Mer (Homo sapiens) (UniProt Q12866).
T1 sequence (whole entry): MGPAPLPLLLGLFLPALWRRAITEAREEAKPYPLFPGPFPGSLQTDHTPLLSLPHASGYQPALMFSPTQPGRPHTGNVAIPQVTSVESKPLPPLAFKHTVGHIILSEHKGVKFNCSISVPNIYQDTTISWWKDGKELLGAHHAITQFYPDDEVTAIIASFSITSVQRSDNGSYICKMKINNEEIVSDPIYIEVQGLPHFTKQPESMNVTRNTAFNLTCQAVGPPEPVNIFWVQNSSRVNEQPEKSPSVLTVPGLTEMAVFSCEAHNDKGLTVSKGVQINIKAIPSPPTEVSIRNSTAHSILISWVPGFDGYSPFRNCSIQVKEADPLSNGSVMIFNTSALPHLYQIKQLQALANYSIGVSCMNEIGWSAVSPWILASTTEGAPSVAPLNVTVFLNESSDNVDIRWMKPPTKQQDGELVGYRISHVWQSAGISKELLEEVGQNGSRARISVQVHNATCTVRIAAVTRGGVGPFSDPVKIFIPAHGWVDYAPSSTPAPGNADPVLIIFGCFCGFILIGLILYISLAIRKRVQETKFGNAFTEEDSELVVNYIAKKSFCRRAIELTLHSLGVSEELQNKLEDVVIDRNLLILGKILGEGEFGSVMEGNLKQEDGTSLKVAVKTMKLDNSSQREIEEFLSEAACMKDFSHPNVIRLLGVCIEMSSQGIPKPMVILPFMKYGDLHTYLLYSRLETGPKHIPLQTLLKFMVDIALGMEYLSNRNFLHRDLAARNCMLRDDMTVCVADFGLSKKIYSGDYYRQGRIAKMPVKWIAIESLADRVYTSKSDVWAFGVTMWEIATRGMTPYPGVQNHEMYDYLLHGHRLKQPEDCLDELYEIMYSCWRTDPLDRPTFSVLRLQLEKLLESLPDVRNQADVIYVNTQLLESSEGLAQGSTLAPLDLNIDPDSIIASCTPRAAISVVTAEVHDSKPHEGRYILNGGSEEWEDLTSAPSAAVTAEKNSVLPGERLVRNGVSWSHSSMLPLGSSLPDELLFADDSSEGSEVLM
Conditions: at 0.1 µM.

In experiment [7] the target is T1, Tyrosine-protein kinase Mer (Homo sapiens). The settings on record: at 1 µM.
For experiment [8], the target named is Hepatocyte growth factor receptor (Homo sapiens) (UniProt P08581). Conditions: at 0.1 µM.
Experiment [9] has the same target. The settings on record: at 1 µM.
Experiment [10] deals with T2, Muscle, skeletal receptor tyrosine-protein kinase (Homo sapiens) (UniProt O15146).
T2 sequence (whole entry): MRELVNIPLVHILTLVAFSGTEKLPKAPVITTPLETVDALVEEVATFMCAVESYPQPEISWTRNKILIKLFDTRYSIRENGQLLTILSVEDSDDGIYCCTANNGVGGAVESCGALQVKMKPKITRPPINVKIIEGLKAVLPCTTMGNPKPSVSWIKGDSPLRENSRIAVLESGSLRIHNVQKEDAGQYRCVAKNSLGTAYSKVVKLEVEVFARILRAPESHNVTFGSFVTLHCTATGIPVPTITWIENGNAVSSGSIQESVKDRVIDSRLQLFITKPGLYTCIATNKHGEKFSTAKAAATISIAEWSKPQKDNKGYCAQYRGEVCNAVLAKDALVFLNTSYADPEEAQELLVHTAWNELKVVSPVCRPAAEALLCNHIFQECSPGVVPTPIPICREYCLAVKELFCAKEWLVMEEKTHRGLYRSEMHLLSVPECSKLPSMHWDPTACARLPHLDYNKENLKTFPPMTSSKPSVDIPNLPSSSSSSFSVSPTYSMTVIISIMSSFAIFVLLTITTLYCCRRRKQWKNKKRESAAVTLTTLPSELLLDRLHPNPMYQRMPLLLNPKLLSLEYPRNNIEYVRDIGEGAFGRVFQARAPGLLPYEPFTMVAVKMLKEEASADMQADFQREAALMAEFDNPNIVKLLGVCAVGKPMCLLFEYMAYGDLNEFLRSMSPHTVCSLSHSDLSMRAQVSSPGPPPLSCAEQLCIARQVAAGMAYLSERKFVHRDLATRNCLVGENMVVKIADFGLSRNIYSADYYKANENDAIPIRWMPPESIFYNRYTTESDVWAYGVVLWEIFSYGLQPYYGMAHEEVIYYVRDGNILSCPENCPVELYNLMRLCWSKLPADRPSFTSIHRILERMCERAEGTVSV
The settings on record: at 0.1 µM.

Experiment [11] has as its target T2, Muscle, skeletal receptor tyrosine-protein kinase (Homo sapiens). Conditions: at 1 µM.
Experiment [12] concerns the target Platelet-derived growth factor receptor alpha (Homo sapiens) (UniProt P16234). Conditions: at 0.1 µM.
Experiment [13] shares this target. Conditions: at 1 µM.
The subject of experiment [14] is Platelet-derived growth factor receptor alpha (Homo sapiens), P16234 [D842V]. The settings on record: at 0.1 µM.
Experiment [15] shares this test system. The settings on record: at 1 µM.
The test system of experiment [16] is Platelet-derived growth factor receptor alpha (Homo sapiens), P16234 [T674I]. Conditions: at 0.1 µM.
For experiment [17] the test system is unchanged. The settings on record: at 1 µM.
Experiment [18] has as its system Platelet-derived growth factor receptor alpha (Homo sapiens), P16234 [V561D]. The settings on record: at 0.1 µM.
Experiment [19] shares this test system. Conditions: at 1 µM.
The target of experiment [20] is Platelet-derived growth factor receptor beta (Homo sapiens) (UniProt P09619). The settings on record: at 0.1 µM.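 Note: reported value is the mean percent inhibition of the kinase.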
Chain of Platelet-derived growth factor receptor beta (Homo sapiens) (P09619 whole entry): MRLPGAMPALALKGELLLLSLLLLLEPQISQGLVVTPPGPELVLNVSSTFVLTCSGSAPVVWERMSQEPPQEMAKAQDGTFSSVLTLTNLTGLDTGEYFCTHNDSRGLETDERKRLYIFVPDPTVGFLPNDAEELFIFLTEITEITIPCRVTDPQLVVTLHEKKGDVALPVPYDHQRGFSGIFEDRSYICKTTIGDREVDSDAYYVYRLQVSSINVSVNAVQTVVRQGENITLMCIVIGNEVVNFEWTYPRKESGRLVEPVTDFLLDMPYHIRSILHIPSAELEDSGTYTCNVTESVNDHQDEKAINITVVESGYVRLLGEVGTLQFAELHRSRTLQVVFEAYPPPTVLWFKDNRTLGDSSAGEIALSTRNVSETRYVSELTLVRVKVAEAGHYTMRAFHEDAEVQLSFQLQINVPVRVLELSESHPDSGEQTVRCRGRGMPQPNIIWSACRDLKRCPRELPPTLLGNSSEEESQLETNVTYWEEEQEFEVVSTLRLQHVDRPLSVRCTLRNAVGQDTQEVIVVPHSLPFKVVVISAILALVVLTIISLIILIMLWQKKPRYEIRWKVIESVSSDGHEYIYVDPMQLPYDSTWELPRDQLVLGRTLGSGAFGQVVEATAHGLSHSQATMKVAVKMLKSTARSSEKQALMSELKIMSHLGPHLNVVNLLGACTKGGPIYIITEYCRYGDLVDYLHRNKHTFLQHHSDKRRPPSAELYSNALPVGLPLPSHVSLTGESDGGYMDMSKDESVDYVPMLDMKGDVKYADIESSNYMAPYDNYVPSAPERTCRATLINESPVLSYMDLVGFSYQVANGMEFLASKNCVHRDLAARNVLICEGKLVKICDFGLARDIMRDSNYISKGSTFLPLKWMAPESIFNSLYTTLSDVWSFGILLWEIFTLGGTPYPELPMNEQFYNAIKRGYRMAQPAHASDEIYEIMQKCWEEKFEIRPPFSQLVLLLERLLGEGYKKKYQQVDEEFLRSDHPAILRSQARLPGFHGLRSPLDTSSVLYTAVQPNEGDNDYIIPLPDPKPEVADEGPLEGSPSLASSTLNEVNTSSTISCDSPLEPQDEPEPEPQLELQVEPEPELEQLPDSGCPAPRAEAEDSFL

Chain of Platelet-derived growth factor receptor alpha (Homo sapiens) (P16234 whole entry): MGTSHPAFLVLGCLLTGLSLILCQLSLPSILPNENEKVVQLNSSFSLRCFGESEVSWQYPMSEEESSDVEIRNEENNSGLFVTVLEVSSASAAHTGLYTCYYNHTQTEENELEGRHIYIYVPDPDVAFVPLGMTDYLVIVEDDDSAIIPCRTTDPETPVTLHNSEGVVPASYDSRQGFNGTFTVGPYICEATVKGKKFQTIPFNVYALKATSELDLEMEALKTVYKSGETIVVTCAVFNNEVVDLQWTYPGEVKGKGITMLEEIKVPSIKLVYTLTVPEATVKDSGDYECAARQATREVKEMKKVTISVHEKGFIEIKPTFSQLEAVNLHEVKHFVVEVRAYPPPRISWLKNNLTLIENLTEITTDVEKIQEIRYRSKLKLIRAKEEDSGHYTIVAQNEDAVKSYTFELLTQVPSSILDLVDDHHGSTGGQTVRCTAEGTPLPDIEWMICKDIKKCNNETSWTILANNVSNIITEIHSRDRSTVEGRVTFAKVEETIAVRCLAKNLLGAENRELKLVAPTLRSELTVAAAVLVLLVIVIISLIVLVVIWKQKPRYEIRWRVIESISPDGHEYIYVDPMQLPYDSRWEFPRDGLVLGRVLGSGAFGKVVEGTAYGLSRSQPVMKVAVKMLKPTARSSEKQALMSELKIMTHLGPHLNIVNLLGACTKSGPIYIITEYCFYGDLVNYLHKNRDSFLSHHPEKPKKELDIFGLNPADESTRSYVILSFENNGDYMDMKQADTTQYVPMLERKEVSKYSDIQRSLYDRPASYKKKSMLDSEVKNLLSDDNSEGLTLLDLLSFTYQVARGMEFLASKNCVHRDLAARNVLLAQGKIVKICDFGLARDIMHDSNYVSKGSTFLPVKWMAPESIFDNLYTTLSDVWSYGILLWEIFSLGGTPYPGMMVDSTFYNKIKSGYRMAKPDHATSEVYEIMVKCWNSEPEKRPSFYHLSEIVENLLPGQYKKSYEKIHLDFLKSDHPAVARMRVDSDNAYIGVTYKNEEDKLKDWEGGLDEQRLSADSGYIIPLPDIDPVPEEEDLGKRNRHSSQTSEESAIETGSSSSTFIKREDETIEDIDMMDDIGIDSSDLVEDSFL
Chain of Platelet-derived growth factor receptor alpha (Homo sapiens), P16234 [V561D] (P16234 whole entry V561D): as the sequence (P16234 whole entry) above, with V561D counted along it
Chain of Platelet-derived growth factor receptor alpha (Homo sapiens), P16234 [D842V] (P16234 whole entry D842V): as the sequence (P16234 whole entry) above, with D842V counted along it
Chain of Tyrosine-protein kinase Lyn (Homo sapiens) (P07948 2-512 limits assumed): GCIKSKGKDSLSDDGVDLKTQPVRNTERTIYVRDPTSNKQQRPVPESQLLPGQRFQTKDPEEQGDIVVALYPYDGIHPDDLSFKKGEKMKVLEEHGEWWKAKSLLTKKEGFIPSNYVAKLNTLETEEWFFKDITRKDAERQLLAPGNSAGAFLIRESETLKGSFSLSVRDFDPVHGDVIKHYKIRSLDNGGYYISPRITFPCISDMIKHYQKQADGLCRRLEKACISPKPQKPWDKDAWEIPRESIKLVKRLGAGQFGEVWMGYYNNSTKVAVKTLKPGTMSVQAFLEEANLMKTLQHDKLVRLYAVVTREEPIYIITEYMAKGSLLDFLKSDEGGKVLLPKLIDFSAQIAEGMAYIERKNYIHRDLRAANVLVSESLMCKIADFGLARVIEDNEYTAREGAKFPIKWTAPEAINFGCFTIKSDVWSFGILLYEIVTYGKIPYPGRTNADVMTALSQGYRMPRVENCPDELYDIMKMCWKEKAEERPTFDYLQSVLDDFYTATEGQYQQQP

For `CCn1c(-c2nonc2N)nc2cnc(Oc3cccc(NC(=O)c4ccc(OCCN5CCOCC5)cc4)c3)cc21`, the inhibition in experiment [1] was 1.51%; in [2] it was 5.8%; in [3] it was 4.87%; in [4] it was 3.05%; in [5] it was 2.62%; in experiment [6] it was 1.1%. The inhibition in [7] was 2.56%; in [8], 3.9%; in [9] it was 7.84%; in [10], 2.09%; in experiment [11], -1.35%; in [12], 5.93%. The inhibition worked out at 9.57% in experiment [13]; 1.95% in [14]; 4.64% in [15]; 4.39% in experiment [16]; 9.13% in experiment [17]; 3.13% in experiment [18]. The values for the inhibition in experiment [19] and in experiment [20] were 3.7% and 2.12%, respectively.
On to `NS(=O)(=O)c1cccc(-c2ccc3c(NC(=O)C4CC4)n[nH]c3c2)c1`, for which the inhibition is -0.78% in [1]; 1.09% in experiment [2]; 1.65% in experiment [3]; 1.19% in experiment [4]; 1.05% in experiment [5]; 0.89% in [6]. In addition, the inhibition in experiment [7] is 1.03%; in [8], -4.06%; in [9], 3.16%; in [10], 0.75%; in experiment [11], 4.13%; in experiment [12], 3.24%. The inhibition in experiment [13] is 9.75%; in experiment [14], 1.86%; in experiment [15], 7.06%; in experiment [16] it was -0.86%; in experiment [17] it was 1.24%; in [18], 3.88%. The inhibition in experiment [19] came out at 6.54%; in [20], 0.91%.
For `CC1=C(C(=O)Nc2ccc3[nH]ncc3c2)C(c2ccc3ccccc3c2)CC(=O)N1` (stereo not given), the inhibition in experiment [1] was 3.95%; in experiment [2], 6.74%; in [3], 30.8%; in experiment [4], 4.2%; in experiment [5], 26.2%; in [6] it was 0.87%. The inhibition in experiment [7] is 2.79%; in [8] it was 8.81%; in experiment [9] it was 40.3%; in experiment [10], 2.08%; in experiment [11], 5.45%; in experiment [12], 8.08%. Further, the inhibition in experiment [13] worked out at 14.6%; in [14], 2.86%; in experiment [15] it was 5.83%; in experiment [16], 3.54%; in experiment [17], 5.01%; in experiment [18], 5.52%. The inhibition amounted to 7.45% in [19] and 2.15% in experiment [20].
As to `CCn1c(-c2nonc2N)nc2cncc(C(=O)N3CC[C@H](N)C3)c21`, the inhibition came out at 4.61% in [1]; 8.57% in experiment [2]; 7.74% in experiment [3]; 6.42% in experiment [4]; 5.67% in [5]; 0.47% in experiment [6]. For the same compound, the inhibition in [7] stood at 3.48%; in experiment [8], 5.74%; in experiment [9], 5.85%; in experiment [10] it was 4.23%; in experiment [11], 3.51%; in [12] it was 7.67%. Moreover, the inhibition turned out to be 6.08% in experiment [13]; 4.02% in [14]; 5.6% in [15]; 6.8% in experiment [16]; 8.93% in experiment [17]; 2.86% in experiment [18]. Also, the inhibition in experiment [19] is 1.28%; in experiment [20], 4.13%.
`Nc1ncnc2occ(-c3ccc(NC(=O)Nc4cccc(C(F)(F)F)c4)cc3)c12`: the inhibition in experiment [1] was determined as 47.1%; in experiment [2] it was 19.4%; in experiment [3] it was 72.2%; in experiment [4] it was 13.3%; in experiment [5], 67.8%; in [6], 3.32%. Moreover, the inhibition in experiment [7] was found to be 31.6%; in experiment [8] it was 3.03%; in experiment [9], 29%; in [10], 72.9%; in experiment [11] it was 90.2%; in [12], 88.2%. In addition, the inhibition in [13] amounted to 93.1%; in [14], 26.5%; in experiment [15] it was 76.4%; in experiment [16], 79.5%; in experiment [17], 85%; in [18], 95.3%. In addition, the inhibition in [19] worked out at 99%; in experiment [20] it was 69.4%.
